The whole screen tested about 5,500 compounds, of which about 2,000 (36%) were called active. Roughly 18% stayed inconclusive and do not appear here. No stated cut-off is given here; in the data, active means normalized growth mostly below about 0.91 (no sharp cut-off); inconclusive means no clear call, values can overlap the other calls; inactive means mostly above about 0.92. This is one part of the list.
Test: chemical genetic growth profiling, strain panel (AID 1159580);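 further: tested at 20 µM; growth read once vehicle control cultures reached saturation at 30 °C; 1 = growth at the plate median or of vehicle wells; lower values mean less growth of the strain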
Conditions: S. cerevisiae deletion strains, growth OD

Measured: normalized growth

NCCC(=O)NCCc1cnc[nH]1
inactive: locus YAL013W, strain DEP1, hits give low values 1 | locus YAL040C, strain CLN3, hits give low values 0.98 | locus YCL061C, strain MRC1 (second series), hits give low values 0.997 | locus YER002W, strain NOP16, hits give low values 0.993 | locus YGR078C, strain PAC10, hits give low values 1.01 | locus YMR263W, strain SAP30, hits give low values 1 | locus YNL128W, strain TEP1, hits give low values 1.01 | locus YNL175C, strain NOP13, hits give low values 0.966 | locus YNL197C, strain WHI3, hits give low values 0.984 | locus YNL224C, strain SQS1, hits give low values 0.998 | locus YOR083W, strain WHI5 (second series), hits give low values 1 | locus YPL241C, strain CIN2, hits give low values 1.01

From PubChem BioAssay AID1159580 (chemical genetic matrix, 2015)
